# Hits are enriched below; roughly 2.9% of the tested compounds scored in any of these assays.
# PLCg1 inh: PLC-gamma1 enzyme inhibitors, primary screen, biochemical, fluorescence, purified enzyme; actives 0.84% (n = 370,000); fluorogenic substrate; inhibition, % at 12.2 µM; 1-phosphatidylinositol 4,5-bisphosphate phosphodiesterase gamma-1 (Homo sapiens), P19174; in the data active = inhibition above about 9.5%
# ADAM17 inh: ADAM17 inhibitors, primary screen, biochemical, QFRET; recombinant ADAM17, EDANS/DABCYL FRET peptide cleavage; inhibition, % at 6.95 µM; actives 0.83% (n = 370,000); AID 720648, 2013;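 active = inhibition above the mean of compounds lying between control limits plus 3 SD, set per campaign, cut at about 8.5% in these data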
# ADAM10 inh: human ADAM10 inhibitors, primary screen, biochemical, QFRET, HTS. Disintegrin and metalloproteinase domain-containing protein 10 (Homo sapiens), O14672. recombinant ADAM10, EDANS/DABCYL FRET peptide cleavage, 3 h. inhibition, % at 7 µM. actives 0.62% (n = 370,000). AID 720582, 2013;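 active = inhibition above a per-campaign cutoff equal to the mean of compounds falling between control-based bounds plus 3 SD, cut at about 20% in these data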
# PLCb3 inh: human PLC-beta3 inhibitors, primary screen, biochemical, fluorescence; 1-phosphatidylinositol 4,5-bisphosphate phosphodiesterase beta-3 (Homo sapiens), Q01970; Purified PLC-beta3, fluorogenic substrate; inhibition, % at 12.2 µM; actives 0.18% (n = 370,000); AID 720704, 2013; in the data active = inhibition above about 11%
# proKLK7 act: proKLK7 zymogen activators, primary screen, biochemical, fluorescence intensity. Kallikrein-7 (Homo sapiens), P49862. purified proKLK7, EDANS-DABCYL substrate fluorescence; 100% is mature enzyme control, 0% vehicle. activation, % at 7 µM. actives 0.9% (n = 370,000). AID 652039, 2013;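 active = activation above the mean of all tested compounds plus 3 SD, computed per campaign excluding outliers beyond control limits, cut at about 13% in these data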
# ADAM10 counter: ADAM10 inhibitors, counter-screen for ADAM17 exosite inhibitor project, biochemical, FRET, human ADAM10; shares compounds with ADAM17 inh; actives 47% (n = 2,900); recombinant ADAM10, EDANS/DABCYL FRET peptide cleavage, 3 h; inhibition, % at 6.95 µM;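 active = mean inhibition over the triplicate runs exceeds the activity threshold set in the earlier primary screen, cut at about 20% in these data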
# ADAM17 confirm: ADAM17 inhibitors, hit retest, confirmation, biochemical, QFRET peptide cleavage | actives 65% (n = 2,900) | inhibition, % at 6.95 µM | recombinant ADAM17, EDANS/DABCYL QFRET peptide cleavage | shares compounds with ADAM17 inh;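 active = mean inhibition across replicates above the hit cutoff set in the primary screen, cut at about 8.5% in these data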
# Numbers stand for hits; – = inactive; · = no result shown.
SMILES,PLCg1 inh,ADAM17 inh,ADAM10 inh,PLCb3 inh,proKLK7 act,ADAM10 counter,ADAM17 confirm
CSc1ccc(CN(C)C(=O)c2ccc(S(=O)(=O)Nc3c(C)n(C)n(-c4ccccc4)c3=O)cc2)cc1,–,–,–,–,–,·,·
CC1=C(C(=O)N2CCOCC2)CC(CC(=O)NCc2cccc3ccccc23)C(=O)N1Cc1ccc(C(C)(C)C)cc1 (stereo not drawn),–,9.0,–,–,–,–,–
Oc1cc2c(cc1O)[C@H]1c3ccc(O)c(O)c3OC[C@@]1(O)C2,–,–,–,–,–,·,·
C=CC[C@@H](CC(=O)N(CCO)Cc1ccccc1)C(=O)N[C@H](COC(=O)[C@H](CC=C)CC(=O)OC(C)(C)C)Cc1c[nH]c2ccccc12,–,9.9,–,–,–,48,23
CC(C)(C)c1ccc(OCc2nc(-c3ccccn3)no2)c(Br)c1,–,8.7,–,–,–,–,18
COC(=O)[C@H](C)N(CCc1cn(Cc2ccccc2)nn1)S(=O)(=O)c1ccccc1Br,–,–,–,–,–,·,·
COc1ccc(NC(=O)O/N=C/c2ccc(Br)cc2)cc1,–,10,–,–,–,–,–
CCN(CC(O)Cn1c2ccccc2c2ccccc21)S(=O)(=O)c1ccc(C)cc1 (stereo not drawn),–,11.0,–,–,–,27.6,14.1
CN1CC(c2ccccc2Cl)C2(COc3ccccc3C2=O)C12C(=O)Nc1ccccc12 (stereo not drawn),–,8.9,–,–,–,43.6,25.1
CCOC(=O)C1(CCc2ccccc2)CCN(C(=O)Cc2nonc2C)CC1,–,–,–,–,–,·,·
Cc1ccc(NC(=O)c2cccc3c2-c2ccccc2C3=O)c(C)c1,–,–,–,–,–,·,·
CC1=C(C(=O)Nc2ccccc2)C(c2cccc([N+](=O)[O-])c2)Nc2nc3ccccc3n21 (stereo not drawn),–,8.8,–,–,–,–,–
CCOc1ccc(C(=O)c2nc3c(n2O)CCCC3)cc1,–,9.8,–,–,–,–,9.7
COc1cc(F)ccc1-c1csc(C(C)(O)c2ccccc2)n1 (stereo not drawn),–,10.1,–,–,–,23.8,11.4
CCOC(=O)c1c(NC(=O)C2CC2)sc2c1CC(C)(C)OC2,–,–,–,–,–,·,·
c1ccc(-c2nc(NCc3ccco3)c3oc4ccccc4c3n2)cc1,–,9.0,–,–,–,29.3,19.2
COc1cccc(NC(=O)CSc2nncn2N)c1,–,9.7,–,–,–,–,–
CC1=CC(C)(C)N2C(=O)C3(NCCc4c3[nH]c3ccccc43)c3cc(C)cc1c32 (stereo not drawn),–,–,–,–,–,·,·
COc1cccc(Cn2cnc3c(NS(=O)(=O)c4cc(Cl)ccc4Cl)c(C)c(C)cc32)c1,–,8.9,–,–,–,20,11
CC(C)N=c1scc(-c2cccs2)n1/N=C/c1ccc(O)c(O)c1O,–,9.3,–,–,–,–,12
Clc1ccc(C2[C@H]3CN(Cc4ccc(-c5ccccc5)cc4)[C@H](c4ccccc4)C34CC2(c2ccccc2)C4)cn1 (stereo partly drawn),–,–,–,–,–,·,·
CO/N=C/NC(=O)NOCc1ncc(C(F)(F)F)cc1Cl,–,–,–,–,–,·,·
FC(F)Oc1ccc(NC(=S)NCC2COc3ccccc3O2)cc1 (stereo not drawn),–,–,–,–,–,·,·
COC(=O)[C@H](CC(C)C)N(CCc1cn(Cc2ccccc2)nn1)S(=O)(=O)c1ccccc1Br,–,8.7,–,–,–,–,12.3
CCN(CC)C(=O)C1CC(=O)N(c2ccc(F)c(Cl)c2)C1 (stereo not drawn),–,9.5,–,–,–,–,–
SMILES,PLCg1 inh,ADAM17 inh,ADAM10 inh,PLCb3 inh,proKLK7 act,ADAM10 counter,ADAM17 confirm
O=S(=O)(c1ccccc1F)N1CCC(c2nc3ccccc3o2)CC1,–,9.1,–,–,–,–,–
O=C(CNC(=O)c1ccc(S(=O)(=O)N2CCCCC2)cc1)N/N=C/c1ccco1,–,–,–,–,–,·,·
COc1c(OC(C)=O)ccc(/C=C/c2ccc3cccc(OCc4ccccc4)c3n2)c1[N+](=O)[O-],–,9.7,–,–,–,–,9.2
CCOc1ccc(NC(=O)CN(C)C(=O)c2ccc(OCC(=O)N3CCOCC3)c(OC)c2)cc1OCC,–,–,–,–,–,·,·
Cn1c2ccccc2c2ncn(Cc3ccc(F)cc3)c(=O)c21,–,–,–,–,–,·,·
O=C(Cc1cccc(C(F)(F)F)c1)NCc1cccc(Cl)c1,–,–,–,–,–,·,·
CCC[C@H]1[C@@H](OC(=O)NCc2ccc(C)cc2)CC[C@@]23CCCN2C(=O)CCC[C@@H]13,–,–,–,–,·,·,·
CCOC(=O)[C@@]12CN(C(=O)OC(C)(C)C)CC=C1N(Cc1ccc(OC)cc1)C(=O)[C@H]2CC(=O)NCCc1ccccc1OC,–,–,–,–,–,·,·
CC1(C(=O)NS(=O)(=O)c2cccc(Cl)c2)CCN1C(=O)Cc1ccc(-c2ccccc2)cc1 (stereo not drawn),–,9.0,–,–,–,–,–
CC(=O)c1ccc(NC(=O)NC2CCCCN(Cc3ccc(Cl)cc3)C2=O)cc1 (stereo not drawn),–,–,–,–,–,·,·
CN(C(=O)c1ccc(NC(=O)Cc2cccc(NC(=O)C3CCCN(C(=O)C4CCCC4)C3)c2)cc1)C1CCCC1 (stereo not drawn),–,9.4,–,–,–,–,–
CCN(CC)c1ccc2c(Cl)cc(=O)oc2c1,–,–,–,–,–,·,·
Fc1ccc(NCc2n[nH]c(=S)n2Cc2ccccc2)cc1,–,11,–,–,–,–,–
Oc1c(C(c2ccccn2)N2CCC(Cc3ccccc3)CC2)cc(Cl)c2cccnc12 (stereo not drawn),–,32.5,–,–,–,22.6,39.0
CCOC(=O)c1c(C)[nH]c(C(=O)OCc2ccccc2)c1C,–,8.8,–,–,–,–,8.9
COc1ccc(NC(=O)N2CCCC(c3nc(-c4ccc(OC)cc4)no3)C2)cc1 (stereo not drawn),–,–,–,–,–,·,·
O=C(Cc1c[nH]c2ccccc12)Nc1ccc(Nc2cccnc2)c(-c2cc(F)cc(F)c2)c1,–,–,–,–,–,·,·
COc1ccc(-c2nc3cnccn3c2Nc2ccc(C)cc2)cc1,–,–,–,–,–,·,·
